Holding throughout (test): PBM binding z-score (relative to random genomic background probes); higher = stronger binding; sequences stand for … in GC…GCGATTGACAGCGTAGAATGAAGG
The subject of test [1] is RARb homodimer (NR concentration 270 nM). In outline: (§1)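 Each nuclear receptor dimer, without ligand, was incubated for 1 h on custom Agilent 4×180K protein-binding microarrays. Binding was detected with antibodies against each partner (one per run), and scanned fluorescence was regression-normalized. The binding z-scores are referenced to random human genomic background probes.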

The test system of test [2] is RARg:RXRa (NR concentration 270 nM, RXRa partner concentration 90 nM). The method, boiled down: as §1
In test [3] the test system is RARg homodimer (NR concentration 270 nM). In outline: as §1
Test [4] has as its system RXRa DBDmut IVT, anti-RXR (DBD mutation: RXRa K156A/R161A, NR concentration 90 nM). The method, boiled down: as §1
Test [5] concerns RXRa homodimer (NR concentration 180 nM). The method, boiled down: as §1
For test [6], the system named is THRa:RXRa (NR concentration 90 nM, RXRa partner concentration 90 nM). In outline: as §1
The test system of test [7] is THRa homodimer (NR concentration 90 nM). In outline:
as §1

Test [8] relates to VDR homodimer (NR concentration 270 nM). The method, boiled down: as §1

As to TCTAGGTGGTCACGGAGGTCACACACGACGGGTA, the PBM binding z-score in test [1] is 4.44; in test [2], 5.09; in test [3], 5.12; in test [4], 0.895; in test [5] it was 4.95; in test [6], 3.62. For the same sequence, the PBM binding z-score in test [7] came out at 2.2; in test [8], 3.08.

AGAATGAGGTTTTTAAGATCAGGGAATTGCGGTC: the PBM binding z-score in test [1] is -0.159; in test [2], -0.0419; in test [3], -0.355; in test [4], 0.351; in test [5], 0.0313; in test [6] it was 0.216. Moreover, the PBM binding z-score was -0.0732 in test [7] and -0.068 in test [8].

Take GATACAGGGTCAAGGCCAGAGGACGCGTATTGAT: the PBM binding z-score in test [1] turned out to be 3.63; in test [2], 5.29; in test [3] it was 4.94; in test [4] it was 2.07; in test [5] it was 5.78; in test [6], 3.64. Moreover, the PBM binding z-score worked out at 1.43 in test [7] and 2.28 in test [8].

Regarding CAGACTAGGTCAAGGTCAAAGTCGGTTTGTGCCA, the PBM binding z-score in test [1] was found to be 5.11; in test [2], 6.12; in test [3], 6.67; in test [4] it was 2.61; in test [5], 6.04; in test [6] it was 4.32. Moreover, the PBM binding z-score in test [7] came out at 3.45; in test [8], 4.18.

In the case of TCTTGTAGATCAACAGGAGGTTAAGCAAGATCGA, the PBM binding z-score in test [1] stood at 0.427; in test [2], 0.916; in test [3] it was 0.301; in test [4], 0.224; in test [5], 1.01; in test [6], 1.24. Further, the PBM binding z-score was -0.612 in test [7] and -0.456 in test [8].

ATATGTAGGTTAGCTGGGGTAATTCAGACTAGGC: the PBM binding z-score was found to be 0.856 in test [1]; 0.69 in test [2]; 0.761 in test [3]; 0.642 in test [4]; 0.773 in test [5]; 3.87 in test [6]. Besides, the PBM binding z-score worked out at 0.672 in test [7] and 0.606 in test [8].

TCATAAAGGTAAATGCTAGGTGAAAGTCCGATCT: the PBM binding z-score in test [1] was found to be 0.719; in test [2] it was 1.03; in test [3] it was 0.541; in test [4] it was 1.87; in test [5], 1.05; in test [6] it was 2.03. In addition, the PBM binding z-score was 0.511 in test [7] and 0.333 in test [8].

The values above are taken from the supplement of paper PMC6555819.
